In article PMC5913336, “True equilibrium measurement of transcription factor-DNA binding affinities using automated polarization microscopy” one finds binding signal and Kd data, which are given here for 40 sequences.

A word on the Kd: it is a measure of binding affinity in units of concentration. The low end stands for a tighter complex, the high end for a looser complex.

Chain of Gsc (P54366 267-356): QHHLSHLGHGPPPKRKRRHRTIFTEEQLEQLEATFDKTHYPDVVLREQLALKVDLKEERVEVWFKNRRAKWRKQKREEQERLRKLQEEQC

The first experiment addresses Gsc (Drosophila melanogaster, UniProt P54366 267-356). Briefly: FP; 33 mM phosphate pH 7.0, 90 mM NaCl, 0.01% Tween 20, 0.1 mM DTT, 0.5% agarose; room temperature. Particulars: tags: N-GST (pGEX-6P-1, kept); dsDNA, one strand shown.
On to CATTAATCCGAT, for which the binding signal is 4.41 Kd / Kd of best base at the position.
For the sequence AATTACTCCGAT, the binding signal is 24.4 Kd / Kd of best base at the position.
The same measure, in the same setting: with AATTAAACCGAT the figure was 9.22 Kd / Kd of best base at the position; with AATTAATCCTAT, 2.32 Kd / Kd of best base at the position; with AATGAATCCGAT, 42.9 Kd / Kd of best base at the position.
Regarding AATTAATCTGAT, the binding signal is 1.95 Kd / Kd of best base at the position.
Same read-out and setting: the same measure for AATTAATCCGAG: 1.56 Kd / Kd of best base at the position; for AATTAATCCGGT: 1.99 Kd / Kd of best base at the position.
Regarding AATTGATCCGAT, the binding signal was 12.6 Kd / Kd of best base at the position.
Regarding AAATAATCCGAT, the binding signal was 4.25 Kd / Kd of best base at the position.
On the same count and under the same terms, the same measure for AATTAATCGGAT: 3.62 Kd / Kd of best base at the position; for AATTAATCCGAC: 1.04 Kd / Kd of best base at the position.
AGTTAATCCGAT: the binding signal was 4.01 Kd / Kd of best base at the position.
For AATTAATCCAAT, the binding signal is 1.29 Kd / Kd of best base at the position.
In the case of AATTAATCCCAT, the binding signal was 1.16 Kd / Kd of best base at the position.
Still for that read-out and setting: with AAGTAATCCGAT the figure was 4.46 Kd / Kd of best base at the position.
Same read-out and setting: the same measure for AATTAGTCCGAT: 10.6 Kd / Kd of best base at the position.
As for AATTAATGCGAT, the binding signal is 9.37 Kd / Kd of best base at the position.
The same measure, in the same setting: the same measure for AATTAACCCGAT: 13.1 Kd / Kd of best base at the position; for AATAAATCCGAT: 8.9 Kd / Kd of best base at the position; for AATTTATCCGAT: 12.6 Kd / Kd of best base at the position.
The same measure, in the same setting: with TATTAATCCGAT the figure was 2.48 Kd / Kd of best base at the position.
On the same count and under the same terms, with ACTTAATCCGAT the figure was 10.4 Kd / Kd of best base at the position; with AATCAATCCGAT, 23.5 Kd / Kd of best base at the position; with AACTAATCCGAT, 2.52 Kd / Kd of best base at the position.
In the case of AATTATTCCGAT, the binding signal was 24.5 Kd / Kd of best base at the position.
In the case of AATTAATACGAT, the binding signal is 9.77 Kd / Kd of best base at the position.
The same measure, in the same setting: the same measure for AATTAATCCGTT: 1.04 Kd / Kd of best base at the position.
With AATTAATCCGCT, the binding signal was 3.18 Kd / Kd of best base at the position.
As to AATTAATCCGAT, the Kd is approximately 3.8 nM.
Take ATTTAATCCGAT: the binding signal is 3.67 Kd / Kd of best base at the position.
Still for that read-out and setting: the same measure for AATTCATCCGAT: 36.4 Kd / Kd of best base at the position.
For AATTAATCAGAT, the binding signal is 1.75 Kd / Kd of best base at the position.
For AATTAATTCGAT, the binding signal is 3.3 Kd / Kd of best base at the position.
In the case of AATTAAGCCGAT, the binding signal was 4.74 Kd / Kd of best base at the position.
On the same count and under the same terms, with GATTAATCCGAT the figure was 1.37 Kd / Kd of best base at the position.

In another experiment the target is T1, Optix (Drosophila melanogaster, UniProt Q95RW8 139-229).
T1 sequence: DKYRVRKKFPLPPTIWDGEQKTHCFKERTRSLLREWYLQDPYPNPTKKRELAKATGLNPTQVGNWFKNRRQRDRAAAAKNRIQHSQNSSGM
The experiment is described as above. Particulars: tags: N-GST (pGEX-6P-1, kept); dsDNA, one strand shown.
On to AGAGTGATAGCC, for which the binding signal was 4.04 Kd / Kd of best base at the position.
Take AGAGAGATAGCT: the binding signal is 9.88 Kd / Kd of best base at the position.
On the same count and under the same terms, the same measure for AGAGTGCTAGCT: 95.1 Kd / Kd of best base at the position; for AGAGTGATAGGT: 4.85 Kd / Kd of best base at the position.
